According to PubChem BioAssay AID1851 (National Center for Advancing Translational Sciences (NCATS), 2009):
Several values for one entry are separate records, joined by “and”; a condition that tells them apart may be missing. Identical values can stand only once. Screen size: about 16,000 compounds; about 4,000 (25%) were called active. Inconclusive results (about 26%) are left out. Not all results are given here. Values without a mark were called inactive. The call rests on the fitted dose curve; in most records, active means well fitted curve in the direction sought with a large enough effect; inconclusive means small, poorly fitted or top-dose-only effect, or effect the other way; inactive means no such curve, though single readings can be large or run the other way.

Molecular target: Cytochrome P450 2C9 (Homo sapiens) (UniProt P11712)
Assay: Cytochrome panel assay with activity outcomes
Settings: recombinant CYP, pro-luciferin dealkylation, luminescence, p450-cyp2c9; series mostly up to 57.1 µM; activity, negative = inhibition: at the top concentration
On the % scale 0 is the no-effect control and ±100 the full control effect.

Cytochrome P450 2C9 (Homo sapiens), sequence (P11712 whole entry, looked up): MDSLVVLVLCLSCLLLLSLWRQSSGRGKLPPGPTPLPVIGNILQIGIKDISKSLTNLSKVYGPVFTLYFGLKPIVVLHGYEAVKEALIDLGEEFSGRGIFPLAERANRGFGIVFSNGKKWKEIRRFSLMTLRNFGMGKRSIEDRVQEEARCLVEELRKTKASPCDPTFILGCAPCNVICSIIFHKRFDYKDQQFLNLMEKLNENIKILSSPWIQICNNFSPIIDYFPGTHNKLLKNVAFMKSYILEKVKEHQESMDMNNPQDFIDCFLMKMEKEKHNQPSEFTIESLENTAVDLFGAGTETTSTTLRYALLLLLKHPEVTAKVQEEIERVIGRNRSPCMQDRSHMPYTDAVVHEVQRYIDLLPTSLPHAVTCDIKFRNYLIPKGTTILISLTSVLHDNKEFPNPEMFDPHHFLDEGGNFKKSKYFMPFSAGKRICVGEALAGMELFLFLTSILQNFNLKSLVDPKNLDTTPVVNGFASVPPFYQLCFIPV

| Structure (SMILES) | activity, negative = inhibition | AC50 |
| --- | --- | --- |
| Cn1c(C[C@@H](O)c2nc3ccccc3n2C)nc2ccccc21 | 5.4% [at 11.4 µM] |  |
| CON(C)C(=O)c1nnc2c3ccccc3n(S(=O)(=O)c3ccc(C)cc3)c2n1 | 12.1% [at 11.4 µM] and -11.7% [at 11.4 µM] |  |
| CCOC(=O)c1[nH]c2ccc(OC)cc2c1NC(=O)c1ccc2c(c1)OCO2 |  | 14.1 µM (active) |
| c1ccc(Oc2cc(-c3ccccc3)ncn2)cc1 |  | 20 µM (active) |
| Cc1ccc(-c2csc(C(C#N)=C3CCCC3)n2)cc1 |  | 11.2 µM (active) |
| CN1CCN(c2ccnc(-c3ccc(N(C)C)cc3)n2)CC1 | 4.88% [at 2.29 µM] |  |
| CCOC(=O)c1c(C)nc2sc3c(=O)n(-c4ccc(OC)cc4)nnc3c2c1-c1ccc(OC)cc1 |  | 10 µM (active) |
| Cn1c(CN2CCCCC2)nc2cc(NC(=O)c3ccc(Cl)cc3)ccc21 | -28.1% |  |
| COc1ccccc1NC(=S)NNC(=O)c1c(Cl)c(C)nn1C |  | 3.55 µM (active) |
| Cc1ccc(-[n+]2cc(=O)o[nH]2)cc1 | 2.87% [at 11.4 µM] |  |
| CC(C)(O)C#Cc1ccc(C(=O)NCc2cccs2)s1 |  | 25.1 µM (active) |
| CN(C)Cc1ccccc1-c1cc(NCc2cccs2)ncn1 | 12.8% [at 2.29 µM] |  |
| O=C(NCCCn1ccnc1)Nc1ccc(Cl)cc1 |  | 0.316 µM (active) |
| Cc1ccc2nc(NC(=O)CSc3nc4c(c(=O)n3C)SC(C)C4)sc2c1 (stereo not drawn) |  | 1.78 µM (active) |
| N=C(N)SCCc1cnc[nH]1 |  | inactive |
| Cc1cc(NC(=O)c2cc(C(C)C)on2)no1 | -17.2% |  |
| CCCc1nnc(NC(=O)Cn2cnc3ccccc3c2=O)s1 |  | 17.8 µM (active) |
| Cc1ccc(OCCOCCn2ccnc2)c(Br)c1 |  | 0.501 µM (active) |
| CCOc1ccc(C(=O)Nc2ccc(Cl)cn2)cc1Cl | 8.6% |  |
| CCCCCC1=C2CNC(CC(C)C)(C(=O)OC)C=C2C(C)C1=O (stereo not drawn) |  | 3.16 µM (active) |
| O=C(Nc1ccc2oc(-c3ccccc3F)nc2c1)c1ccc2c(c1)OCCO2 |  | 8.91 µM (active) |
| O=C(CCC(=O)OCc1ccc(C(=O)Oc2ccccc2)cc1)Nc1cccc2ccccc12 |  | 15.8 µM (active) |

| Structure (SMILES) | activity, negative = inhibition | AC50 |
| --- | --- | --- |
| Cn1cc(-c2nc3cnc(Oc4ccccc4)nc3n(Cc3cccs3)c2=O)c2ccccc21 | 7.76% |  |
| Cc1cc(-c2ccc(/C=N/n3cnnc3)o2)c([N+](=O)[O-])cc1C |  | 2.51 µM (active) |
| N=C(N)SCCc1ccc(OCc2ccc([N+](=O)[O-])cc2)cc1 | 12.8% |  |
| CCN1CCN(c2nn3c(=O)c4ccccc4nc3c3ccccc23)CC1 | -10.3% |  |
| Cc1ccc(-c2nc3ccccc3o2)cc1NC(=O)Cc1cccs1 | -19.9% |  |
| O=C(CSc1nnc(-c2ccc(Cl)cc2Cl)n1C1CCCCC1)NC1CCS(=O)(=O)C1 (stereo not drawn) | -10.5% |  |
| NC1=C(O)C(=O)[C@H](c2c[nH]c3ccc(OCc4ccccc4)cc23)O1 | -27.4% [at 11.4 µM] |  |
| CC(C)CN1CCCC2(CCN(C(=O)c3csnn3)CC2)C1 | -12.6% |  |
| Cc1ccc(SCCCn2cnc3ccccc3c2=O)cc1 |  | 12.6 µM (active) |
| Cc1noc(C)c1-c1nccc(N2CCN(C)CC2)n1 | 14.4% [at 2.29 µM] |  |
| NC(N)=NNC(=O)C(=O)O | -4.6% [at 11.4 µM] |  |
| CC(=O)N1CCC2(CCCN(c3ncccn3)C2)CC1 | -3.08% |  |
| O=C(c1ccco1)N1CCC2(CCN(Cc3nccs3)CC2)CC1 | 3.85% |  |
| COc1ccc(CNc2ccnc(-c3cccnc3)n2)c(OC)c1 | 8.69% [at 2.29 µM] |  |
| CC(=O)N1CCC2(CCCN(c3cccc(-c4ccccc4)c3)C2)CC1 |  | 12.6 µM (active) |
| CO[C@]1(NC(=O)[C@H](C(=O)O)c2ccc(O)cc2)C(=O)N2C(C(=O)O)=C(CSc3nnnn3C)CO[C@H]21 | 12.5% [at 25.6 µM] |  |
| COc1ccc(CNCCC(c2ccc(OC(C)C)cc2)C(C)C)cc1OC (stereo not drawn) | -47.4% |  |
| O=C(Cn1ccc([N+](=O)[O-])n1)NCc1cccs1 | -58.8% |  |
| COC(=O)c1cc(OC)c(OC)cc1NC(=S)N1CCCCC1 | -15.7% |  |
| C[C@@]12CCC(=O)C=C1CC[C@H]1[C@@H]2[C@@H](O)C[C@]2(C)[C@@H]1CC[C@@]2(O)C(=O)COC(=O)C1CCCC1 | -1.4% [at 11.4 µM] |  |
| COc1cccc(CSCC(=O)O)c1 | -12.1% [at 11.4 µM] |  |
